Results on 206 variants are retold here after a collection of fitness landscapes (doi:10.1126/science.1257360).

The chains are these.
B1: PhoQ; a variant is named by its letters at X, in order, P23837 (parent)
chain: MKKLLRLFFPLSLRVRFLLATAAVVLVLSLAYGMVALIGYSVSFDKTTFRLLRGESNLFYTLAKWENNKLHVELPENIDKQSPTMTLIYDENGQLLWAQRDVPWLMKMIQPDWLKSNGFHEIEADVNDTSLLLSGDHSIQQQLQEVREDDDDAEMTHSVAVNVYPATSRMPKLTIVVVDTIPVELKSSYMVWSWFIYVLSANLLLVIPLLWVAAWWSLRPIEALAKEVRELEEHNRELLNPATTRELTSLVRNLNRLLKSERERYDKYRTTLTDLTHSLKTPLXXLQXXLRSLRSEKMSVSDAEPVMLEQISRISQQIGYYLHRASMRGGTLLSRELHPVAPLLDNLTSALNKVYQRKGVNISLDISPEISFVGEQNDFVEVMGNVLDNACKYCLEFVEISARQTDEHLYIVVEDDGPGIPLSKREVIFDRGQRVDTLRPGQGVGLAVAREITEQYEGKIVAGESMLGGARMEVIFGRQHSAPKDE

In all, about 140,000 sequences were measured (“enrichment ratio after two sorts for PhoP signalling”: median about 0, highest 2% from about 11 on). This excerpt belongs to a sample that is enriched for the highest values.

This test covers variants of B1. Kind of test: enrichment ratio after two sorts for PhoP signalling (ratio (wild type AVST 3.29)); higher = more functional. As to conditions: with PhoP (E. coli).
For the variant VMTR, the enrichment ratio is not above 0.25.

As to STQS, the enrichment ratio was not above 0.25.

In the case of KTAN, the enrichment ratio is not above 0.25.

With DFLN, the enrichment ratio was not above 0.25.

NTCK: the enrichment ratio was not above 0.25.

QLKF: the enrichment ratio is not above 0.25.

Turning to GGQG, the enrichment ratio is not above 0.25.

Regarding KAQG, the enrichment ratio is not above 0.25.

With PFQG, the enrichment ratio is not above 0.25.

On to NVQG, for which the enrichment ratio is not above 0.25.

For the variant TFQG, the enrichment ratio turned out to be 12.3.

For the variant PVQG, the enrichment ratio is not above 0.25.

For NFQG, the enrichment ratio is not above 0.25.

With TLQG, the enrichment ratio is 11.8.

For the variant TGQG, the enrichment ratio was 15.7.

Consider PLQG, for which the enrichment ratio was not above 0.25.

Consider RGQG, for which the enrichment ratio is not above 0.25.

In the case of TVQG, the enrichment ratio was 14.6.

Take VFKH: the enrichment ratio was not above 0.25.

Consider NHHA, for which the enrichment ratio was not above 0.25.

Regarding ILFN, the enrichment ratio is not above 0.25.

For FTCA, the enrichment ratio was not above 0.25.

For the variant STNQ, the enrichment ratio is 1.23.

As for FWKT, the enrichment ratio was not above 0.25.

For the variant LMTM, the enrichment ratio is not above 0.25.

Consider EMQG, for which the enrichment ratio was not above 0.25.

Consider HAQG, for which the enrichment ratio is not above 0.25.

For TMQG, the enrichment ratio was found to be 11.9.

As for TITY, the enrichment ratio was not above 0.25.

As for NQAM, the enrichment ratio was not above 0.25.

Turning to SNCK, the enrichment ratio was 0.609.

As for FQAM, the enrichment ratio was not above 0.25.

For the variant SNWM, the enrichment ratio was not above 0.25.

SLAT: the enrichment ratio is not above 0.25.

With ITAM, the enrichment ratio was 0.308.

Consider SNAM, for which the enrichment ratio stood at 13.5.

Take TTAM: the enrichment ratio turned out to be 17.5.

For the variant GTAM, the enrichment ratio was not above 0.25.

For the variant SFAT, the enrichment ratio is not above 0.25.

Take SQAT: the enrichment ratio was determined as 12.5.

Turning to TQAM, the enrichment ratio is 25.5.

As for EQWF, the enrichment ratio was not above 0.25.

For the variant TQKS, the enrichment ratio was not above 0.25.

Consider TDDA, for which the enrichment ratio was not above 0.25.

HGKC: the enrichment ratio was not above 0.25.

For ILFG, the enrichment ratio is not above 0.25.

Consider SERM, for which the enrichment ratio is not above 0.25.

On to YTAM, for which the enrichment ratio is not above 0.25.

For SQAM, the enrichment ratio was determined as 21.4.

As to SFAM, the enrichment ratio was not above 0.25.

Regarding SEAM, the enrichment ratio amounted to 15.9.

As to STAM, the enrichment ratio stood at 12.1.

With WQAM, the enrichment ratio is not above 0.25.

Turning to SPAM, the enrichment ratio is not above 0.25.

As to RSGP, the enrichment ratio is not above 0.25.

As for ILCM, the enrichment ratio was not above 0.25.

As for CSYF, the enrichment ratio was not above 0.25.

With EGPL, the enrichment ratio is not above 0.25.

For the variant STKG, the enrichment ratio is not above 0.25.

For TAEP, the enrichment ratio stood at 0.518.

On to VSNR, for which the enrichment ratio was not above 0.25.

Turning to AKLN, the enrichment ratio is 14.

As for ITLN, the enrichment ratio was 1.49.

On to TGCN, for which the enrichment ratio was found to be 42.2.

For the variant GGCN, the enrichment ratio amounted to 0.54.

TKLN: the enrichment ratio came to 8.35.

With TTLN, the enrichment ratio worked out at 23.9.

YTLN: the enrichment ratio was determined as 8.58.

Turning to RGCN, the enrichment ratio was not above 0.25.

For KYLN, the enrichment ratio was not above 0.25.

In the case of STLN, the enrichment ratio stood at 14.8.

With SPLN, the enrichment ratio was not above 0.25.

Turning to AILN, the enrichment ratio was 4.12.

Consider AGQV, for which the enrichment ratio is not above 0.25.

On to QSKK, for which the enrichment ratio is not above 0.25.

HWTI: the enrichment ratio was not above 0.25.

In the case of QAFH, the enrichment ratio amounted to 9.93.

For QFDR, the enrichment ratio was not above 0.25.

Regarding QGQP, the enrichment ratio is not above 0.25.

For LKDC, the enrichment ratio was not above 0.25.

Take PWTA: the enrichment ratio was not above 0.25.

As for LSFA, the enrichment ratio was not above 0.25.

Turning to YDML, the enrichment ratio was not above 0.25.

As to ATLN, the enrichment ratio was 17.9.

Regarding AHCN, the enrichment ratio is not above 0.25.

In the case of AICN, the enrichment ratio came to 18.7.

For RICN, the enrichment ratio was not above 0.25.

As to NICN, the enrichment ratio was not above 0.25.

With NVCN, the enrichment ratio is not above 0.25.

Regarding TVCN, the enrichment ratio was 26.1.

Regarding ADCN, the enrichment ratio was determined as 11.5.

As for ATCN, the enrichment ratio worked out at 3.42.

Regarding ATQN, the enrichment ratio is not above 0.25.

For the variant SPCN, the enrichment ratio was not above 0.25.

As to AWCN, the enrichment ratio was not above 0.25.

In the case of CTFI, the enrichment ratio was determined as 9.39.

For DTFW, the enrichment ratio was not above 0.25.

In the case of LRFL, the enrichment ratio is not above 0.25.

As for IIPK, the enrichment ratio was not above 0.25.

EKLK: the enrichment ratio is not above 0.25.

For the variant QVPD, the enrichment ratio is not above 0.25.

With ENFI, the enrichment ratio is not above 0.25.

Consider QKFY, for which the enrichment ratio was not above 0.25.

In the case of SGLN, the enrichment ratio came to 10.9.

Take HWCN: the enrichment ratio is not above 0.25.

As for ANLN, the enrichment ratio amounted to 8.47.

As to SGCK, the enrichment ratio was found to be 8.85.

With ASLN, the enrichment ratio came out at 9.05.

Regarding LTCN, the enrichment ratio was not above 0.25.

As to ANCN, the enrichment ratio was 33.

Consider SGCN, for which the enrichment ratio was determined as 11.5.

As for VRCN, the enrichment ratio is not above 0.25.

In the case of TDCN, the enrichment ratio stood at 15.7.

On to KDCN, for which the enrichment ratio is not above 0.25.

On to ASCN, for which the enrichment ratio was determined as 15.3.

Consider MIMG, for which the enrichment ratio is not above 0.25.

As to MYAM, the enrichment ratio is not above 0.25.

Regarding RCLW, the enrichment ratio is not above 0.25.

As to SMWE, the enrichment ratio is not above 0.25.

On to ALQI, for which the enrichment ratio was not above 0.25.

Turning to PLLC, the enrichment ratio is not above 0.25.

MISF: the enrichment ratio stood at 3.65.

Take KACN: the enrichment ratio is not above 0.25.

As to YTCN, the enrichment ratio was not above 0.25.

For the variant TTCN, the enrichment ratio was 11.9.

As for AACN, the enrichment ratio worked out at 12.7.

As for LWCN, the enrichment ratio was not above 0.25.

Regarding AALN, the enrichment ratio was 8.23.

For the variant KGPM, the enrichment ratio is not above 0.25.

With SMIS, the enrichment ratio is not above 0.25.

On to MEVI, for which the enrichment ratio came out at 18.2.

TEYD: the enrichment ratio is not above 0.25.

Take MMVI: the enrichment ratio is not above 0.25.

For TEVA, the enrichment ratio is 6.58.

Regarding NEVI, the enrichment ratio worked out at 4.98.

For MENM, the enrichment ratio is not above 0.25.

In the case of TENM, the enrichment ratio was found to be 15.7.

For the variant MCVI, the enrichment ratio was not above 0.25.

For TEGD, the enrichment ratio is not above 0.25.

On to TEND, for which the enrichment ratio was 23.1.

For TEVI, the enrichment ratio was 12.8.

NENM: the enrichment ratio is not above 0.25.

Turning to ESVY, the enrichment ratio is not above 0.25.

On to NGGL, for which the enrichment ratio is not above 0.25.

Regarding LFQL, the enrichment ratio was not above 0.25.

Take KSDP: the enrichment ratio was not above 0.25.

With FMMA, the enrichment ratio is not above 0.25.

Consider TENL, for which the enrichment ratio was found to be 6.63.

In the case of TENY, the enrichment ratio is 11.3.

In the case of TENS, the enrichment ratio amounted to 8.17.

With PRSQ, the enrichment ratio is not above 0.25.

As for TGHK, the enrichment ratio is not above 0.25.

Turning to FSEI, the enrichment ratio was not above 0.25.

Take AAMG: the enrichment ratio came out at 9.84.

As to SQST, the enrichment ratio was 6.97.

Consider YEST, for which the enrichment ratio was 12.8.

For SEST, the enrichment ratio was found to be 18.4.

For TEST, the enrichment ratio came to 23.4.

With FTST, the enrichment ratio is not above 0.25.

Consider SRST, for which the enrichment ratio was not above 0.25.

With QEST, the enrichment ratio is 1.97.

As for NEST, the enrichment ratio is 3.45.

With YTST, the enrichment ratio is not above 0.25.

On to PLIK, for which the enrichment ratio is not above 0.25.

For AQAT, the enrichment ratio amounted to 5.01.

On to SLNT, for which the enrichment ratio is not above 0.25.

Turning to FKYM, the enrichment ratio was not above 0.25.

For KASH, the enrichment ratio is not above 0.25.

Consider TAKH, for which the enrichment ratio was not above 0.25.

Take HFAH: the enrichment ratio is not above 0.25.

TAAH: the enrichment ratio was determined as 19.2.

As for TASH, the enrichment ratio came out at 11.7.

For TANH, the enrichment ratio was not above 0.25.

In the case of YMQV, the enrichment ratio was not above 0.25.

Regarding FCDV, the enrichment ratio is not above 0.25.

Turning to TITS, the enrichment ratio was determined as 15.9.

As to TIYI, the enrichment ratio turned out to be 4.29.

For the variant TIWI, the enrichment ratio was not above 0.25.

As for TIRA, the enrichment ratio is not above 0.25.

For the variant AIQI, the enrichment ratio amounted to 0.475.

Consider RINR, for which the enrichment ratio is not above 0.25.

As for TIWS, the enrichment ratio is 15.7.

As for TINR, the enrichment ratio came out at 15.4.

Take TIQI: the enrichment ratio came out at 12.3.

TIRM: the enrichment ratio is 5.12.

For the variant WINR, the enrichment ratio is not above 0.25.

Regarding RIQI, the enrichment ratio was not above 0.25.

As for KTHN, the enrichment ratio is not above 0.25.

For the variant SPNA, the enrichment ratio was not above 0.25.

As to NRQT, the enrichment ratio is not above 0.25.

Turning to APHK, the enrichment ratio was not above 0.25.

As to IMQV, the enrichment ratio is not above 0.25.

As for LPRC, the enrichment ratio was not above 0.25.

On to EVLG, for which the enrichment ratio was not above 0.25.

TINN: the enrichment ratio was 12.6.

Take TINL: the enrichment ratio is 9.31.

As for TIMG, the enrichment ratio amounted to 3.15.

For WISC, the enrichment ratio was not above 0.25.

Regarding TISA, the enrichment ratio amounted to 10.6.

On to TISS, for which the enrichment ratio amounted to 11.9.

Regarding TISC, the enrichment ratio was determined as 15.

As to PSEG, the enrichment ratio was not above 0.25.

As for RISC, the enrichment ratio was not above 0.25.

Turning to WISS, the enrichment ratio was not above 0.25.

As to TIEG, the enrichment ratio worked out at 11.8.

Turning to RINN, the enrichment ratio was not above 0.25.
